Only some compounds are listed: those with a hit (about 11% of all), similar ones and a draw of the others.
Pf growth 96h: P. falciparum growth inhibition at 96 hours; Potency, µM (top dose mostly 28.7 µM), usual class: inhibitors; 320,000 compounds, 6.9% hits; P. falciparum luciferase reporter growth, 96 h; AID 504834
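Infected RBCs, 2% Hct / 0.05% parasitemia final; luciferase-reporter P. falciparum; cpd 96 h, 37 C, 5% CO2; luciferase detection reagent; luminescence.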
HCV inh: inhibitors of hepatitis C virus infection; Huh7.5.1 HCVcc-Cre infection, luciferase reporter, 44 h; Potency, µM (top dose mostly 41.8 µM), actives largely listed as inhibitors; 340,000 compounds, 3.4% hits; AID 651820
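Reporter virus HCVcc-Cre (~0.5 moi) infects cells exposed to compound; seeding density 1,000 cells/well with 4 h settling beforehand. Luminescence, 15 sec read, taken 44 h post-infection following a 15 min RT substrate incubation.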
AmpC detergent: inhibitors of E. coli AmpC beta-lactamase with detergent; AID 485294; Potency, µM (top dose mostly 114 µM), most hits filed as inhibitors; 370,000 compounds, 0.041% hits; AmpC hydrolysis of nitrocefin, absorbance 480 nm, 0.01% Triton; further: nearly all actives have a fitted effect of over 25% in size
Target sequence (P00811 whole entry, looked up): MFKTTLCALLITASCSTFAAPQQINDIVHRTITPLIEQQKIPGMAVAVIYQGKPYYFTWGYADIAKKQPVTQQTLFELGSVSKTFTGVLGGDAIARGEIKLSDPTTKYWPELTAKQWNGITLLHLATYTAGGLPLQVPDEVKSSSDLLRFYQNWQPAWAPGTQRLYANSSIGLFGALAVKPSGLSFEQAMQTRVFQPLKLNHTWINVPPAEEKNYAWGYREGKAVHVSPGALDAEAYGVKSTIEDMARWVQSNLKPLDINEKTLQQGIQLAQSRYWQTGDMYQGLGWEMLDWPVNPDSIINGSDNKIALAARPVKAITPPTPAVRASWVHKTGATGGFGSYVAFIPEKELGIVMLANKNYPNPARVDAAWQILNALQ
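AmpC (5.3 nM in the dispensed reagent) in 20 mM phosphate pH 7.0 with 0.01% (detergent screen) or 0.0001% Triton X-100 was preincubated with compounds for 15 min at room temperature. Nitrocefin was then added from an 800 uM solution, and hydrolysis was followed at 480 nm.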
AmpC no deterg: inhibitors of E. coli AmpC beta-lactamase without detergent; 330,000 compounds, 0.52% hits; Potency, µM (top dose mostly 57.1 µM), most hits filed as inhibitors; AmpC nitrocefin hydrolysis, absorbance 480 nm, 0.0001% Triton; P00811; AID 485341; further: nearly all actives have a fitted effect of over 20% in size
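AmpC (5.3 nM in the dispensed reagent) in 20 mM phosphate pH 7.0 with 0.01% (detergent screen) or 0.0001% Triton X-100 was preincubated with compounds for 15 min at room temperature. Nitrocefin was then added from an 800 uM solution, and hydrolysis was followed at 480 nm.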
Pf growth 48h: inhibits P. falciparum growth in the first generation, 48 h. AID 504832. 310,000 compounds, 5.9% hits. P. falciparum luciferase growth in erythrocytes, 48 h. Potency, µM (doses to about 28.7 µM), hits mostly inhibitors
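Growth was read as firefly luciferase luminescence after a 48 h, 37 C, 5% CO2 exposure of compounds to reporter-bearing P. falciparum cultures (0.1% parasitemia, 2% hematocrit final) in Albumax-supplemented RPMI 1640.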
AMA1 RON2 block: AMA1-RON2 (P. falciparum) interaction inhibition | AlphaScreen AMA1-biotinylated RON2 peptide binding | Potency, µM (series often up to 58.2 µM), actives largely listed as inhibitors | 360,000 compounds, 0.2% hits | AID 720542; further: nearly all actives have a fitted effect of over 45% in size
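AMA1 (3D7) with his tag at 25 nM final met compounds first, then biotinylated RON2 peptide at 25 nM; detection used donor plus acceptor beads, 10 µg/mL apiece, read by AlphaScreen after 30 min at room temperature.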
A number is an active result; . = inactive; ? = inconclusive; / = no result given; ! = not active in a repeat; [ ] = remark or other dose. The call rests on the fitted dose curve; in most records, active means well fitted curve in the direction sought with a large enough effect; inconclusive means small, poorly fitted or top-dose-only effect, or another doubt; inactive means no such curve, though single readings can be large; an effect the other way counts as inactive or inconclusive.

SMILES	Pf growth 96h	HCV inh	AmpC detergent	AmpC no deterg	Pf growth 48h	AMA1 RON2 block
O/N=C/c1cc2ccccc2n1Cc1ccccc1F	.	.	.	.	2.6µM	.
COc1ccc(C2(CCN)CC(C)N(C)CC2C)cc1 (stereo unspecified)	1.7µM	.	?	.	.	.
CCOC(=O)c1oc2cccc(OCC(O)CNC(C)C)c2c1C (stereo unspecified)	1.3µM	?	.	.	9.3µM	.
CCOc1ccccc1NC(=O)C(Cc1ccccc1)NS(=O)(=O)c1ccc(Br)s1 (stereo unspecified)	/	/	.	/	/	/
CCOC(=O)c1cccc(NC(=S)N2CCN(c3ncc4c(=O)c(C(=O)O)cn(CC)c4n3)CC2)c1	.	.	.	.	.	.
CC1Nc2ncnc(N3CCN(c4ccccn4)CC3)c2N(Cc2ccccc2)C1=O (stereo unspecified)	2.6µM	.	.	.	12µM	.
COc1ccc(CCn2c3c(c(=O)[nH]c2=O)C(NC(=O)c2ccccc2F)(C(F)(F)F)C(=O)N3)cc1OC (stereo unspecified)	/	/	.	/	/	/
COC(=O)C1CCN(c2csc3ccc(Cl)cc3c2=O)CC1	/	/	.	/	/	/
N#Cc1c2n(c3c(=O)n(Cc4ccc(Cl)cc4)cnc13)CCCC2	/	.	.	.	.	.
Cc1ccc(-n2c(=O)[nH]c3sc4c(c3c2=O)CCCC4)cc1	/	/	.	/	/	/
Cc1cc(Cl)ccc1NS(=O)(=O)c1c(C(=O)N2CCCCCC2)c(C)n(C)c1C	/	/	.	/	/	/
CC(=O)c1ccc(NC(=O)CC2Oc3ccc(C)cc3NC2=O)cc1 (stereo unspecified)	/	/	.	/	/	/
Cc1ccccc1Cn1c(C)nc2ccccc21	.	5.6µM	?	.	?	.
Cc1c2ccccc2c(C)c2c1ccc1ccccc12	0.657µM	10µM	?	.	0.928µM	.
Cc1ccc(NC(=O)Cn2cc(S(=O)(=O)N3CCCC3)c(S(=O)(=O)N3CCCC3)c2)cc1F	/	/	.	/	/	/
COc1ccc(NC(=O)Cn2c(=O)n(Cc3ccco3)c(=O)c3cc(OC)c(OC)cc32)cc1	/	/	.	/	/	/
COc1ccc(OC)c(CN2CCN(C(=O)c3cc(S(=O)(=O)Nc4ccccc4OC)ccc3C)CC2)c1	3.3µM	14µM	.	.	?	?
Cc1cc(OCC(=O)N2C[C@H]3C[C@@H](C2)c2cccc(=O)n2C3)c2c(C)c(C)c(=O)oc2c1	.	.	?	.	.	.
COc1ccc(CNC(=O)CN2CCN(S(=O)(=O)c3cc(Br)ccc3Br)CC2)cc1OC	?	.	.	.	10.4µM	.
COc1cccc(-c2nc(SCc3cccc(Br)c3)n3[nH]c(=O)cc3n2)c1	/	/	.	/	/	/
CCOC(=O)C1CCCN(Cc2cn(C)nc2-c2ccc3c(c2)OCCO3)C1 (stereo unspecified)	?	.	.	.	.	.
Cc1ccccc1Cn1c(-c2cncs2)nc2ccccc21	.	.	.	.	1.5µM	.
Cc1cc(NC(=O)CCCn2cnc([N+](=O)[O-])n2)no1	.	.	.	.[2.29 µM]	.	.
CCOC(=O)CSC1=Nc2ccccc2C2=NC(CCC(=O)NCc3ccc(OC)cc3)C(=O)N12 (stereo unspecified)	/	/	.	/	/	/
COc1cc(C2c3c(oc4ccccc4c3=O)C(=O)N2c2ccccn2)cc(OC)c1OC (stereo unspecified)	/	/	.	/	/	/
SMILES	Pf growth 96h	HCV inh	AmpC detergent	AmpC no deterg	Pf growth 48h	AMA1 RON2 block
Cc1ccccc1C(=O)Nc1nnc(SCc2cc(=O)c3c(C)ccc(C)c3[nH]2)s1	/	/	.	/	/	/
COc1cc(NC(=O)c2nccn2C)cc(C(=O)Nc2cccc(C(F)(F)F)c2)c1	.	2.5µM	.	.	.	.
CCOc1ccccc1NC(=O)c1ccc2c(Cl)c3c(nc2c1)CCC3	/	/	.	/	/	/
COC(=O)C1=C(c2ccc(F)cc2OCc2ccccc2)C[C@@H]2CC[C@H]1N2C(=O)NCCNC(C)=O	?	.	.	.	?	.
Cc1nn2c(C)c(C(=O)N3CCN(c4ccccc4)CC3)cnc2c1-c1ccccc1	/	/	.	/	/	/
O=C(CSc1nnc(-c2ccc(Br)cc2)o1)N1CCN(C(=O)c2ccco2)CC1	?	?	?	.	?	.
O=C1OCCC1Sc1nc2ccccc2n1-c1ccccc1 (stereo unspecified)	12µM	.	?	.	/	.
CCCCc1cc(=O)oc2cc(C)cc(OCC(=O)N3C[C@H]4C[C@@H](C3)c3cccc(=O)n3C4)c12	?	.	?	.	10µM	.
CCOC(=O)c1cc(C)sc1NC(=O)CSC1=NCCS1	9.3µM	?	.	.	?	.
Cc1cc2cc(CNC(=O)c3ccc(S(=O)(=O)N(C)C)cc3)ccc2n1C	?	.	?	?	?	.

Screening data deposited in PubChem BioAssay by National Center for Advancing Translational Sciences (NCATS).
